# Shown are actives, neighbours in structure and some others; about 3.9% of the full set was active somewhere.
# D1 antagonist – antagonists of human D1 dopamine receptor; actives 3.2% (n = 360,000); HEK293 TREx D1 cells, calcium flux, dopamine EC80; active compounds read low; AID 504652; activity change, negative = inhibition, % at 10 µM; in the data active means activity change below about -30%; further: on the % scale 0 is the no-effect control and ±100 the full control effect
#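 Inducible Hek293 Trex D1 cells (tetracycline, overnight, 30 C). Calcium dye 30–90 min RT. Antagonist mode: EC80 dopamine added after 180 s compound read.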
# USP2a inh – USP2a (human) protease inhibition; O75604; USP2 core, Ub-CHOP2 coupled fluorogenic reporter, 485/531; Potency, µM (series often up to 38.3 µM), for the others: at the top dose activity change, negative = inhibition, usual class: inhibitors; actives 0.01% (n = 330,000); AID 463254;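 further: potency means the concentration at half of the fitted maximal effect; plate controls were DMSO wells for no effect and full inhibition by NEM control for full effect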
#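 USP2 core (10nM final) preincubated 30min RT with compound in 20mM Tris-HCl pH 8.0, 2mM CaCl2, 2mM beta-mercaptoethanol, 0.05% CHAPS; 25nM Ub-CHOP2 plus 25nM reporter substrate added, fluorescence (Ex485/Em531) read after 60min.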
# D1 potentiator – potentiators of human D1 dopamine receptor; P21728; HEK293 TREx D1 cells, calcium flux, dopamine EC20 potentiation; potentiation, % at 10 µM; actives 0.036% (n = 360,000); in the data active means potentiation above about 30%; further: 0% is about no effect
# D1 agonist – activates the human D1 dopamine receptor | AID 504660 | P21728 | activation, % at 2 µM | actives 1% (n = 360,000) | HEK293 T-REx D1 cells, calcium flux, agonist mode; in the data active means activation above about 30%; further: 0% is about no effect
#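 Inducible HEK293 T-REx D1 cells, force-coupled to calcium signalling, were plated at 4000 cells/well with tetracycline and held overnight at 30 C. After no-wash calcium dye loading, compound-evoked calcium rise over 180 s flagged agonists.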
# GALK inhibitor – galactokinase (human) inhibition | P51570 | Purified GALK, Kinase-Glo residual ATP luminescence | Potency, µM (top dose mostly 57.5 µM), without a hit: at the highest dose activity change, negative = inhibition, usual class: inhibitors | actives 0.007% (n = 270,000); further: potency means the concentration at half of the fitted maximal effect; on the % scale 0 is the no-effect control and ±100 the full control effect
#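 Compounds were pin-transferred into ATP buffer (35 uM final), then GALK plus galactose (5 nM, 100 uM final) was added. After 1 h at room temperature, Kinase-Glo Plus was added and luminescence read after 10 min.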
# Eya2 inh – inhibitors of human Eya2 phosphatase activity. O00167. recombinant Eya2, OMFP fluorescence dephosphorylation (OMFP is methylfluorescein phosphate). Potency, µM (top dose mostly 76.9 µM), inactives show top-dose activity, negative = inhibition, most hits filed as inhibitors. actives 0.006% (n = 330,000). AID 488837; further: potency means the concentration at half of the fitted maximal effect; on the % scale 0 is the no-effect control and ±100 the full control effect
# Target sequence (O00167 whole entry, looked up): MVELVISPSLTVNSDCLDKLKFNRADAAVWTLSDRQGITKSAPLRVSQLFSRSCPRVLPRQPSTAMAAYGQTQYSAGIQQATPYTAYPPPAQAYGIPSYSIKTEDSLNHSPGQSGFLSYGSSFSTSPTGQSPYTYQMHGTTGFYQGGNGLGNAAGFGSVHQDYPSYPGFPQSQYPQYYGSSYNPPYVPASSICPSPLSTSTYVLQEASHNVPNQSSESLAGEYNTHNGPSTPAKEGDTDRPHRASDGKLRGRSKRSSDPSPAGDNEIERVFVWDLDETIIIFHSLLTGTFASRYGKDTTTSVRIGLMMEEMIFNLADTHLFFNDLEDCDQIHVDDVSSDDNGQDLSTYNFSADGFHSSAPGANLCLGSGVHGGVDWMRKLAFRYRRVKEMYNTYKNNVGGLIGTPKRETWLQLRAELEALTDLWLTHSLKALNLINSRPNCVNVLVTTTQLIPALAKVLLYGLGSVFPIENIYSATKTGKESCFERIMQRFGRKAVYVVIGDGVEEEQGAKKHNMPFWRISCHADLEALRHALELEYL
#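 Eya2 protein (added as 0.2 uM solution) was preincubated with compound for 10 min at ambient temperature in 50 mM HEPES pH 7.5, 50 mM NaCl, 5 uM MgCl2, 0.05% BSA, 1 mM DTT. OMFP (added at 50 uM) then reacted 10 min; fluorescence read at 485/525 nm.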
# * = called active by the depositor; ? = inconclusive; . = not tested or not shown; ! = not active in a repeat. Unless noted, the call rests on the fitted dose curve; in most records, active means well fitted inhibition curve with a large enough effect; inconclusive means small, poorly fitted or top-dose-only effect, or effect the other way; inactive means flat fitted curve, though single readings scatter.
SMILES,D1 antagonist,USP2a inh,D1 potentiator,D1 agonist,GALK inhibitor,Eya2 inh
CC(NCc1ccc(-c2ccccc2)cc1)C(O)c1ccccc1 (stereo not drawn),56,-3%,-4,200*,4%,-11%
COC(=O)c1cc(CSc2nc3ccc(C)cc3[nH]2)oc1C,-47*,3%,-1,5,2%,-2%
COc1cccc(N2C(=O)N(CC(=O)NCc3cccc(OC)c3OC)c3ccccc3S2(=O)=O)c1,-17,.,-2,3,.,.
CN(Cc1ccccc1)Cc1c(O)ccc2c(=O)c(-c3ccccc3)c(C(F)(F)F)oc12,-8,.,-4,1,.,.
Cc1cc(C)cc(-n2ncc3c2CCCC3NC(=O)c2cc(C)n(C)n2)c1 (stereo not drawn),-20,0%,-7,14,0%,-12%
CCOc1ccc(NC(=O)CN(c2ccc(CC)cc2)S(=O)(=O)c2c(C)noc2C)cc1,-3,.,-2,4,.,.
CCC(C)C(NC(=O)c1ccccc1)C(=O)Nc1ccc(S(=O)(=O)Nc2cc(C)nc(C)n2)cc1 (stereo not drawn),-59*,0%,-1,0,.,-5%
CN(C)CCCN(C(=O)c1ccc(C(=O)c2ccccc2)cc1)c1nc2cc3c(cc2s1)OCO3,-7,-12%,3,62*,-3%,-12%
CCOC(=O)c1c(C)sc(-c2c(-c3cc(C)ccc3C)[nH]c3c2c(=O)n(C)c(=O)n3C)c1O,14,.,8,277*,.,.
CCOc1cc(C(=O)Nc2ccc3nc(N4CCN(C)CC4)cc(C)c3c2)cc(OCC)c1OCC,-34*,.,0,0,.,.
Fc1ccc(C2=NC(c3cccc(C(F)(F)F)c3)=Nc3ccccc3N2)cc1,9,.,-2,8,.,.
CC1=C(C#N)c2nc(N)c(C#N)c(C)c2/C1=C\c1ccc(C)cc1,-8,-10%,-5,3,2%,7%
CNS(=O)(=O)c1cn(CC(=O)Nc2cccc(C(F)(F)F)c2)cc1S(=O)(=O)NC,-4,.,-2,4,.,.
C=Cc1ccc(N=Cc2c(O)ccc3ccccc23)cc1,6,1%,15,9,2%,8%
Cc1ccccc1Nc1cc(C(=O)NCCCN2CCN(c3cccc(Cl)c3)CC2)c2ccccc2n1,-17,.,-3,-1,.,.
C#CCOCCOCCOCCNc1nc(N2CCN(C(=O)CCCCCCCCCCNC(=O)Cn3cc(CCCCCN)nn3)CC2)nc(N2CCN(C(=O)CCCCCCCCCCNC(=O)Cn3cc(CCCCCN)nn3)CC2)n1,37,?,53*,38*,.,-34%
COc1cc(OC)c(OC)cc1CN1CCCC(C(=O)c2ccc3c(c2)OCO3)C1 (stereo not drawn),-10,3%,-5,1,0%,-12%
COC(=O)CCC(C)N1CCC(Oc2ccc(C(=O)N3CCCC3)cc2)CC1 (stereo not drawn),-30*,1%,-4,0,-3%,5%
COc1ccc(S(=O)(=O)N2CCCCC2)cc1NC(=O)CCNC(=O)c1ccccc1Cl,-70*,-1%,-3,1,.,?
Cc1cc(C(=O)CN2C(=O)NC(CC(C)C)C2=O)c(C)n1C1CC1 (stereo not drawn),.,1%,.,.,.,-11%
C/C(=N\Nc1nc2ccccc2[nH]1)c1ccc(Cl)s1,3,2%,-11,1,0%,2%
Cc1cc(NC(=O)Nc2nnc(N3CCCCC3)s2)ccc1Br,6,.,4,-1,.,.
CCOC(=O)C1=C(O)/C(=C/c2cc(OC)c(OC)c(OC)c2)N=C1C,-38*,0%,-8,3,1%,-10%
Cc1ccc(NC(=S)Nc2ccc(Br)cc2)cc1,-33*,2%,-15,14,-1%,?
COc1ccccc1-c1c(C)nn2c(N3CCN(c4ccc(Cl)cc4)CC3)cc(C)nc12,13,.,-5,2,.,.
SMILES,D1 antagonist,USP2a inh,D1 potentiator,D1 agonist,GALK inhibitor,Eya2 inh
CCCCOc1ccc(C(C)NC(=O)c2cccc(Nc3nc4ccccc4n4nnnc34)c2)cc1 (stereo not drawn),-5,.,0,1,.,.
COC(=O)C1=C(c2ccccc2)c2ccccc2S(=O)(=O)N1CC(=O)Nc1ccc(F)c(F)c1,-5,.,-1,6,.,.
O=C(Nc1ccc(C(F)(F)F)cc1)N1CCN(c2ccnc3cc(Cl)ccc23)CC1,-37*,-2%,-14,13,.,3%
CCOc1ccc(NC(=O)c2cnn(-c3ccc(C)c(Cl)c3)c2C2CCNCC2)cc1,16,.,-4,1,.,.
CCN1CCN(c2ncnc3c2cnn3-c2ccc(Cl)cc2)CC1,-11,2%,-12,13,0%,6%
CCn1c(=O)cc(SCC(=O)N2CCN(c3cc(C)ccc3C)CC2)c2ccccc21,-7,.,10,2,.,.
COc1nsnc1N1CCOCC1,10,4%,3,1,2%,6%
COc1ccc(NC(=O)Cn2c(=O)n(Cc3ccco3)c(=O)c3cc(OC)c(OC)cc32)cc1,17,.,-2,2,.,.
COc1ccc(S(=O)(=O)N2CCN(C3CCCCCCC3)CC2)cc1,-68*!,-6%,-7,-1,-2%,11%
COCCCNCCCOc1ccc(C(C)(C)c2ccccc2)cc1,13,3%,0,9,-1%,9%
Cc1cccc(CCN2CCN=C2Nc2ccccc2)c1,-40*,0%,0,46*,.,5%
CC(=O)c1c(C)[nH]c(C(=O)CN2C(=O)NC(C)(c3ccc(C)cc3)C2=O)c1C (stereo not drawn),9,6%,-6,33*,4%,7%
COc1ccc(-c2cc(C(=O)N/N=C(\C)c3cccnc3)c3ccccc3n2)cc1,-58*,0%,-3,0,1%,-14%
CCCCNC(=O)C1CCCN(S(=O)(=O)CCC)C1 (stereo not drawn),-32*,.,1,-1,.,.
Cc1cccc(C)c1NC1=C(Cl)C(=O)OC1OC(=O)c1ccccc1 (stereo not drawn),-48*,2%,-1,-1,6%,-3%
CCCCNC(=O)C1CCCN(Cc2nc(-c3ccc(Cl)cc3)oc2C)C1 (stereo not drawn),-30*,.,-4,7,.,.
O=C(Nc1ccc(F)cc1F)c1cc2nc3c(c(C(F)(F)F)n2n1)CCCC3,-33*,7%,-4,0,0%,2%
Cc1ccccc1CC(=O)NC1CCCCCC1,5,-2%,-3,-2,4%,15%
Cn1cc(Br)c(-c2cccc(NC(=O)CCC(=O)O)c2)n1,-37*,1%,-4,1,10%,12%
COc1ccccc1CNC(=O)COC(=O)C1=COCCO1,-66*,3%,1,0,1%,3%
Cc1ccc(O)c(C(=O)c2cc(C#N)c3nc4ccccc4n3c2)c1,7,4%,8,62*,10%,-1%
O=C(CCn1cncn1)N1CCCC(N2CCN(c3cccc(C(F)(F)F)c3)CC2)C1 (stereo not drawn),-44*,-1%,-4,0,-2%,2%

# Screening results as filed in PubChem BioAssay.
